This passage reports outcome, potentiation and inhibition results from PubChem BioAssay.

Molecules are shown by their SMILES. For part of these data: Potency and affinity values are given separately. Active and inactive are the calls of the source.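 How the source made its calls, unless noted: active means primary screen inhibitor hit that blocks the TRPC4 channel at some tested dose, yielding a dose curve; inactive means the rest.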

Experiment [1] has as its system TRPC4 beta (transient receptor potential cation channel C4), mouse. The experiment can be described thus: activators of mouse TRPC4 channel, confirmation, cell-based, Fluo4 calcium, HEK293 TRPC4beta/mu-opioid, duplicates, 10 µM (AID 2426;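 active means fluorescence ratio normalized to control raised more than 50% in primary screen plus both repeat runs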). Conditions: Fluo4 calcium fluorescence, at 10 µM; stronger effect = higher value.
The subject of experiment [2] is transient receptor potential cation channel C4 beta (TRPC4), mouse. The experiment can be described thus: activators of mouse TRPC4 channel, confirmation, cell-based, second round, Fluo4, HEK293 TRPC4beta/mu-opioid, 1 µM (AID 2461;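 active means primary screen active and over 50% activation in each of two duplicate runs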). The note with it: Fluo4 calcium fluorescence, at 1 µM; stronger effect = higher value.
Experiment [3] deals with TRPC4 (transient receptor potential cation channel C4 beta), mouse. The experiment can be described thus: positive allosteric modulators of mouse TRPC4, confirmation, cell-based, second round, Fluo-4, HEK293 TRPC4beta/mu-opioid, 1 µM (AID 2554;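 active means primary screen hit whose fluorescence ratio, in both repeats, exceeds the weak agonist control mean by 3 SD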). The note with it: DAMGO EC20, Fluo-4 calcium flux, at 1 µM; stronger effect = higher value.
For experiment [4], the system named is TRPC4 beta (transient receptor potential cation channel C4), mouse. Nature of the experiment: positive allosteric modulators of mouse TRPC4, confirmation, cell-based, Fluo-4, HEK293 TRPC4beta/mu-opioid (AID 2555;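 active means primary screen hit whose calcium fluorescence ratio, in both repeats, exceeds the weak agonist control mean by 3 SD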). The note with it: DAMGO EC20, Fluo-4 calcium flux, at 10 µM; stronger effect = higher value. A general note: A change in cytosolic calcium serves as a functional read-out for many receptors and channels.

Experiment [5] concerns the target Short transient receptor potential channel 4 (Mus musculus) (UniProt Q9QUQ5). The experiment can be described thus: inhibitors of mouse TRPC4 channel, confirmation, cell-based, Fluo4, HEK293 TRPC4beta/mu-opioid (AID 2636;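 active means calcium signal cut by more than 3 SD below the full-agonist control yet still positive, in both repeats and the earlier primary screen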). Conditions: DAMGO, Fluo4 calcium flux, at 10 µM; stronger effect = higher value.
Experiment [6] has the same target. The experiment can be described thus: inhibitors of mouse TRPC4 channel, confirmation, cell-based, second round, Fluo4, HEK293 TRPC4beta/mu-opioid, 1 µM (AID 2637;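 active means calcium signal ratio cut to more than 3 SD under the fully stimulated control mean yet still positive, in both repeats and the primary screen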;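 on inhibition: percent of integrated ratio relative to wells lacking test compound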). Conditions: Fluo4 calcium flux, DAMGO, at 1 µM; stronger effect = higher value.
The target is the same in experiment [7]. The experiment can be described thus: mouse TRPC4 channel activators, dose response, cell-based, HEK293 TRPC4/mu-opioid, Fluo-4 calcium (AID 434937;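 active means primary screen activator hit with a dose response curve and TRPC4 channel activation at any tested dose; inactive means no activation, no dose response, or not a primary hit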).
For experiment [8] the target is unchanged. Nature of the experiment: TRPC4 positive allosteric modulators, dose response, cell-based, HEK293 TRPC4/mu-opioid, Fluo-4 calcium, EC20 DAMGO (AID 434941;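 active means earlier screen potentiator hit that boosts the TRPC4 ion channel at some dose, with a dose response; inactive means no potentiation, no dose response, or not a prior hit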;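 further: calcium entry triggered by an EC20 dose of DAMGO at the co-expressed mu-opioid receptor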).
The target is the same in experiment [9]. Nature of the experiment: mouse TRPC4 channel inhibitors, dose response, cell-based, HEK293 TRPC4/mu-opioid, Fluo-4 calcium (AID 434942).
Experiment [10] addresses Short transient receptor potential channel 6 (Mus musculus) (UniProt Q61143). The experiment can be described thus: inhibition of mouse TRPC6 channel, confirmation, selectivity assay for TRPC4 inhibitor project, cell-based, HEK293, membrane potential dye, duplicate (AID 434948;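 active means active in primary screen and both duplicates, each dropping signal beyond three positive-control SD with fluorescence still positive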). The note with it: HEK293 TRPC6, membrane potential dye fluorescence, at 10 µM, stimulated with maximal-effect acetylcholine; stronger effect = higher value.

For experiment [11] the target is unchanged. The experiment can be described thus: activation of mouse TRPC6 channel, confirmation, selectivity assay for TRPC4 activator project, cell-based, HEK293, membrane potential dye, duplicate (AID 434950;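 active means membrane potential signal rise above negative control mean plus 3 SD in both duplicates, also active in the earlier TRPC4 screen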). Conditions: HEK293 TRPC6, membrane potential fluorescence, at 10 µM; stronger effect = higher value.
Experiment [12] has the same target. Nature of the experiment: TRPC6 potentiation by TRPC4 potentiator hits, confirmation, selectivity assay for TRPC4 potentiator project, HEK293 cells, membrane potential dye, duplicate (AID 434952;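 active means compound raising the membrane signal above positive-control mean plus 3 SD in both repeats, and a primary screen hit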). The note with it: HEK293 TRPC6, membrane potential dye fluorescence, at 10 µM, maximal acetylcholine added after compound; stronger effect = higher value.
Experiment [13] concerns the target Short transient receptor potential channel 4 (Mus musculus) (UniProt Q9QUQ5). Nature of the experiment: calcium flux activators in TRPC4/5HT1a cells, counter-screen for TRPC4 activator project, cell-based, second counter screen, HEK293 TRPC4/5HT1a, Fluo-4 (AID 434977;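 active means calcium signal rise above buffer-control mean plus 5 SD in both duplicates, and also a hit in the primary screen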). Conditions: Fluo-4 calcium flux, at 10 µM; stronger effect = higher value.
Experiment [14] can be described thus: calcium flux inhibitors in TRPC4/5HT1a cells, confirmation, counter-screen for TRPC4 inhibitor project, cell-based, second counter screen, HEK293 TRPC4/5HT1a, Fluo-4 (AID 434978;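 active means primary screen active whose calcium signal fell more than 3 SD beyond the full-serotonin control mean in both duplicate plates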;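 on outcome: serotonin given first at submaximal then at maximal dose after compound preincubation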). The note with it: Fluo-4 calcium flux, at 10 µM, serotonin added to trigger calcium flux; stronger effect = higher value.
Experiment [15] relates to TRPC4 (mouse), co-expressed with 5HT1a in HEK293. Nature of the experiment: calcium flux potentiators in TRPC4/5HT1a cells, confirmation, counter-screen for TRPC4 potentiator project, cell-based, second counter screen, HEK293 TRPC4/5HT1a, Fluo-4 (AID 434979;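 active means signal rise over 3 SD above mean of control wells given weak agonist, in both repeats and first screen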). The note with it: Fluo-4 calcium flux, at 10 µM, serotonin added at its EC20 dose; stronger effect = higher value.
A short description of experiment [16]: calcium flux activation in mu-opioid HEK293 cells, confirmation, counter-screen for TRPC4 activator project, cell-based, HEK293 mu-opioid receptor line (AID 449723;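 active means hit in primary screen, with calcium signal over 5 SD above buffer well mean in both duplicates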;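 further: counter screen cells carry the mu-opioid receptor alone and lack TRPC4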). Conditions: Fluo-4 calcium fluorescence, at 10 µM; stronger effect = higher value.
Experiment [17] can be described thus: calcium flux enhancement in mu-opioid HEK293 cells, confirmation, counter-screen for TRPC4 allosteric potentiator project, cell-based, HEK293 mu-opioid receptor line (AID 449724;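 active means calcium signal rise more than 3 SD above the low-dose agonist control mean, in both duplicate plates and the primary screen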;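 further: HEK293 cells carrying mu-opioid receptor only with no TRPC4 channel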). Conditions: Fluo-4 calcium flux, at 10 µM, compound added before EC20 DAMGO stimulus; stronger effect = higher value.

Short transient receptor potential channel 6 (Mus musculus), sequence (Q61143 whole entry, looked up): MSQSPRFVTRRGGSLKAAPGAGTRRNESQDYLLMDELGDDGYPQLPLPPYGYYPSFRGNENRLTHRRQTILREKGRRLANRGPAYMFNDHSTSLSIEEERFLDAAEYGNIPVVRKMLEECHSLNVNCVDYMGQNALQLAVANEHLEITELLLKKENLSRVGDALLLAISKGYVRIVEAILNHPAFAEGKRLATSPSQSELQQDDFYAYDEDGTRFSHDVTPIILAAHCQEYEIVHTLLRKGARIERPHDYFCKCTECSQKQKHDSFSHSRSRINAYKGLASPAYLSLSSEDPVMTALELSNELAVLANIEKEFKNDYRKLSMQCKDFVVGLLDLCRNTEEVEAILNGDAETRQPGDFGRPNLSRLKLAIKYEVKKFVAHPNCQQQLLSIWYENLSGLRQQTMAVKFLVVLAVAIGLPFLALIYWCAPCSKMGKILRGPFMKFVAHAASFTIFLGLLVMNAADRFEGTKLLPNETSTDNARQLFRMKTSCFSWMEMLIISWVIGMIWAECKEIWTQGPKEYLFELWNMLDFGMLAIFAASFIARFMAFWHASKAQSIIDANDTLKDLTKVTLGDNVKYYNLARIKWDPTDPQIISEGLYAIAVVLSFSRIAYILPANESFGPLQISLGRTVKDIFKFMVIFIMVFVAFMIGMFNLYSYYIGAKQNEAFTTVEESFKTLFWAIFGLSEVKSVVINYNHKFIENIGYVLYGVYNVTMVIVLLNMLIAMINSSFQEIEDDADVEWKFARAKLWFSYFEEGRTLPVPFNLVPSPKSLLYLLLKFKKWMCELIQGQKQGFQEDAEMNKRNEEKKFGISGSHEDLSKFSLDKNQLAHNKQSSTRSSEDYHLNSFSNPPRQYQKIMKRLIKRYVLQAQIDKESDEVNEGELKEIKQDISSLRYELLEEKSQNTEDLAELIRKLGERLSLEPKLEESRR
Short transient receptor potential channel 4 (Mus musculus), sequence (Q9QUQ5 whole entry, looked up): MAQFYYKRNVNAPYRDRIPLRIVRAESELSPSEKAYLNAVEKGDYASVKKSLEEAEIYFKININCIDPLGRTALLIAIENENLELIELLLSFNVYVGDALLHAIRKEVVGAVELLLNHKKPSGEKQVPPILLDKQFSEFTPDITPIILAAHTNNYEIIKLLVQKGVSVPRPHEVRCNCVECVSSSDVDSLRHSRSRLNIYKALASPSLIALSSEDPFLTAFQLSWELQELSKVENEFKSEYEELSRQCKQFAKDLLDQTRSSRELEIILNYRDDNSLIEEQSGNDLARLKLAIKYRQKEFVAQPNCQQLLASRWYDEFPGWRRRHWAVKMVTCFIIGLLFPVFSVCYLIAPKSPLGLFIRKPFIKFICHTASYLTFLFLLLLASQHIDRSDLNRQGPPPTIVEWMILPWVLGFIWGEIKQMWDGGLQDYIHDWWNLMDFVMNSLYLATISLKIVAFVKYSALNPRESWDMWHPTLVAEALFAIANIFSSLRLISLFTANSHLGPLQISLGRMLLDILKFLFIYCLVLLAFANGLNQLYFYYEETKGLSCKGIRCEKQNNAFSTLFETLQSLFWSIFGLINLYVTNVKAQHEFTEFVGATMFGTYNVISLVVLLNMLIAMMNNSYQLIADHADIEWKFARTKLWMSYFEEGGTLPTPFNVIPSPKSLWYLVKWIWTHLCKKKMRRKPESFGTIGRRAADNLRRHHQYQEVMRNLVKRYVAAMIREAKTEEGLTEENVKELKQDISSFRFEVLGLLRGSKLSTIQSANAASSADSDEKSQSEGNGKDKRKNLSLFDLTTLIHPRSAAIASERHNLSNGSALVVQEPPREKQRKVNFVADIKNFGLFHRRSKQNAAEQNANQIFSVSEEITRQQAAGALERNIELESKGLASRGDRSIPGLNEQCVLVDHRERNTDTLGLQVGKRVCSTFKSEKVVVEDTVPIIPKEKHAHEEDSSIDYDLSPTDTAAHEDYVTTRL

`O=C(NC1CC1)c1ccc2c(c1)N(Cc1ccc(Cl)cc1)CCS2`: the result in experiment [1], in experiment [2], in experiment [3], in experiment [4], in experiment [5] and in experiment [6] was inactive. For the same compound, the outcome in [7], in experiment [8], in experiment [9], in experiment [10], in [11] and in [12] was inactive. For the same compound, the outcome in [13], in experiment [14], in experiment [15], in [16] and in experiment [17] was inactive.

Turning to `Cc1ccnc(NC(=O)COC(=O)C23CC4CC(CC(C4)C2)C3)n1`, the result in [1], in experiment [2], in [3], in [5], in experiment [6] and in experiment [7] was inactive. In addition, the result in experiment [8], in [9], in [10], in experiment [11], in experiment [12] and in experiment [13] was inactive. For the same compound, the outcome in experiment [14], in experiment [16] and in experiment [17] was inactive. Also, the potentiation is 128% (active) in [4] and 104% (active) in [15].

Take `O=C1CC2(CCN(S(=O)(=O)c3ccccc3)CC2)Oc2ccccc21`: the result in experiment [1], in experiment [2], in experiment [3], in experiment [5], in [6] and in [7] was inactive. The result in experiment [8], in experiment [9], in experiment [10], in [11], in [12] and in experiment [13] was inactive. In addition, the outcome in experiment [14], in experiment [16] and in [17] was inactive. Moreover, the potentiation in experiment [4] was 52% (active); in experiment [15], 28.7% (active).

Turning to `COc1cc(/C=C2/SC(=O)NC2=O)ccc1OCc1ccccc1`, the outcome in experiment [1], in experiment [2], in experiment [3], in experiment [4], in experiment [5] and in experiment [6] was inactive. The result in [7], in experiment [8], in experiment [9], in [10], in experiment [11] and in experiment [12] was inactive. The outcome in experiment [13], in experiment [14], in experiment [15], in [16] and in experiment [17] was inactive.

Regarding `CC1(C)CC(=O)C(C=NCCN2CCN(C(=O)CCl)CC2)=C(O)C1`, the outcome in experiment [1], in experiment [2], in [3], in [4], in experiment [5] and in [6] was inactive. The outcome in [7], in [8], in experiment [9], in experiment [10], in experiment [11] and in [12] was inactive. Moreover, the result in experiment [13], in experiment [14], in [15], in experiment [16] and in experiment [17] was inactive.

Turning to `Cc1cccc(N2CCN(C(=O)C3(S(=O)(=O)c4ccc(Cl)cc4)CC3)CC2)c1C`, the result in [1], in [2], in experiment [3], in [5], in experiment [6] and in experiment [7] was inactive. For the same compound, the outcome in experiment [8], in experiment [9], in experiment [10], in experiment [11], in experiment [12] and in [13] was inactive. In addition, the outcome in experiment [14], in [16] and in experiment [17] was inactive. Also, the potentiation was 13% (active) in experiment [4] and 15.1% (active) in experiment [15].

For the compound `Cc1cc2oc(C(=O)N(Cc3ccco3)C3CCS(=O)(=O)C3)cc(=O)c2cc1Cl` (stereo not given), the result in experiment [1], in experiment [2], in experiment [3], in experiment [5], in experiment [6] and in experiment [7] was inactive. Moreover, the result in experiment [8], in experiment [9], in [10], in experiment [11], in experiment [12] and in experiment [13] was inactive. For the same compound, the outcome in experiment [14], in experiment [16] and in experiment [17] was inactive. The potentiation in [4] is 66% (active); in experiment [15], 70.9% (active).

As to `N=C(N)SCc1cn2ccccc2n1`, the outcome in experiment [1], in experiment [2], in experiment [3], in experiment [4], in experiment [5] and in experiment [6] was inactive. Moreover, the outcome in experiment [7], in experiment [8], in [9], in [10], in [11] and in experiment [12] was inactive. Also, the result in [13], in experiment [14], in experiment [16] and in experiment [17] was inactive. Further, the potentiation in experiment [15] was 8.53% (active).

Regarding `CCn1cc(CN2CCC(n3nccc3NC(=O)CCOc3ccccc3)CC2)c(C)n1`, the result in [1], in experiment [2], in experiment [3], in experiment [4], in experiment [5] and in experiment [6] was inactive. The result in experiment [7], in experiment [8], in experiment [9], in experiment [10], in experiment [11] and in experiment [12] was inactive. Moreover, the outcome in [13], in experiment [14], in experiment [15], in experiment [16] and in [17] was inactive.

With `O=C(C[n+]1cc(-c2ccc(Br)cc2)n2c1CCCCC2)c1ccccc1`, the outcome in experiment [1], in experiment [2], in experiment [3], in experiment [4], in experiment [5] and in experiment [6] was inactive. In addition, the outcome in [7], in [8], in experiment [9], in experiment [10], in experiment [11] and in experiment [12] was inactive. Further, the result in [13], in experiment [14], in [15], in experiment [16] and in [17] was inactive.

`COc1ccccc1C1/C(=C(\O)c2ccc3c(c2)OCCO3)C(=O)C(=O)N1Cc1cccnc1` (stereo not given): the result in [1], in [2], in [3], in experiment [4], in experiment [7] and in experiment [8] was inactive. For the same compound, the result in experiment [9], in [10], in experiment [11], in experiment [12], in experiment [13] and in experiment [15] was inactive. For the same compound, the outcome in experiment [16] and in experiment [17] was inactive. In addition, the inhibition (as a rule, how much of the control response was suppressed) in experiment [5] is 82% (active); in experiment [6], 63% (active); in experiment [14], 41.7% (active).

With `CCOC(=O)c1sc2c(c1C)c(=O)n(CCO)c(=O)n2Cc1ccccc1`, the result in experiment [1], in experiment [2], in [3], in experiment [4], in experiment [5] and in experiment [6] was inactive. Also, the result in experiment [7], in experiment [8], in experiment [9], in [10], in experiment [11] and in experiment [12] was inactive. The result in experiment [13], in [14], in experiment [15], in experiment [16] and in experiment [17] was inactive.

As for `CCn1c(CN2CCN(C(c3ccccc3)c3ccccc3)CC2)nc2c1c(=O)n(C)c(=O)n2C`, the outcome in [1], in experiment [2], in experiment [3], in experiment [4], in experiment [5] and in [6] was inactive. Besides, the result in [7], in experiment [8], in [9], in experiment [10], in [11] and in experiment [12] was inactive. The result in experiment [13], in experiment [14], in experiment [16] and in experiment [17] was inactive. The potentiation in experiment [15] is 18.4% (active).

For the compound `Cc1cc2nc(CSc3ccc(Cl)cc3)cc(=O)n2[nH]1`, the result in [1], in experiment [2], in experiment [3], in [4], in experiment [5] and in [6] was inactive. The outcome in [7], in experiment [8], in experiment [9], in experiment [10], in [11] and in experiment [12] was inactive. Besides, the result in experiment [13], in experiment [14], in experiment [15], in experiment [16] and in experiment [17] was inactive.

As for `CCCn1c(=O)c2sccc2n2c(CCCC(=O)NC3CCN(Cc4ccccc4)CC3)nnc12`, the result in [1], in experiment [2], in experiment [3], in experiment [5], in [6] and in [7] was inactive. Further, the result in [8], in experiment [9], in [10], in experiment [11], in [12] and in [13] was inactive. The result in experiment [14], in experiment [16] and in experiment [17] was inactive. In addition, the figures for the potentiation in experiment [4] and in experiment [15] were 7% (active) and 7.99% (active), respectively.
